Source: PubChem BioAssay AID1159580 (chemical genetic matrix, 2015)
About 2,000 (36%) of roughly 5,500 compounds were called active. Another 18% or so got no clear call; they are omitted. No stated cut-off is given here; in the data, active means normalized growth mostly below about 0.91 (no sharp cut-off); inconclusive means no clear call, values can overlap the other calls; inactive means mostly above about 0.92. The list shows a part of the results.

Experiment: chemical genetic growth profiling, strain panel (AID 1159580);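 further: tested at 20 µM; growth read once vehicle control cultures reached saturation at 30 °C; 1 = growth at the plate median or of vehicle wells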
Settings: growth OD

Measured: normalized growth

FC(F)(F)c1cc(-c2noc(C3CCc4ccccc4O3)n2)cc(C(F)(F)F)c1 (centres undefined)
inactive: S. cerevisiae deletion strains, locus YAL013W, strain DEP1, stronger effect = lower value 0.999 | S. cerevisiae deletion strains, locus YBR229C, strain ROT2, stronger effect = lower value 1.02 | S. cerevisiae deletion strains, locus YCL061C, strain MRC1, stronger effect = lower value 0.988 | S. cerevisiae deletion strains, locus YDL101C, strain DUN1, stronger effect = lower value 0.995 | S. cerevisiae deletion strains, locus YDL134C, strain PPH21, stronger effect = lower value 1.03 | S. cerevisiae deletion strains, locus YDR150W, strain NUM1, stronger effect = lower value 0.942 | S. cerevisiae deletion strains, locus YEL061C, strain CIN8, stronger effect = lower value 1.01 | S. cerevisiae deletion strains, locus YGR078C, strain PAC10, stronger effect = lower value 0.988 | S. cerevisiae deletion strains, locus YGR229C, strain SMI1, stronger effect = lower value 1 | S. cerevisiae deletion strains, locus YHR030C, strain SLT2, stronger effect = lower value 1.05 | S. cerevisiae deletion strains, locus YHR087W, strain rtc3, stronger effect = lower value 0.994 | S. cerevisiae deletion strains, locus YJR043C, strain POL32, stronger effect = lower value 0.998 | S. cerevisiae deletion strains, locus YJR075W, strain HOC1, stronger effect = lower value 0.97 | S. cerevisiae deletion strains, locus YKL190W, strain CNB1, stronger effect = lower value 1.02 | S. cerevisiae deletion strains, locus YLR039C, strain RIC1, stronger effect = lower value 1.04 | S. cerevisiae deletion strains, locus YLR058C, strain SHM2 (second series), stronger effect = lower value 0.995 | S. cerevisiae deletion strains, locus YLR085C, strain ARP6, stronger effect = lower value 0.98 | S. cerevisiae deletion strains, locus YLR262C, strain YPT6, stronger effect = lower value 1.04 | S. cerevisiae deletion strains, locus YML094W, strain GIM5, stronger effect = lower value 0.982 | S. cerevisiae deletion strains, locus YMR219W, strain ESC1, stronger effect = lower value 1 | S. cerevisiae deletion strains, locus YMR263W, strain SAP30, stronger effect = lower value 0.993 | S. cerevisiae deletion strains, locus YNL153C, strain GIM3, stronger effect = lower value 0.998 | S. cerevisiae deletion strains, locus YNL298W, strain CLA4 (second series), stronger effect = lower value 1.01 | S. cerevisiae deletion strains, locus YNL322C, strain KRE1, stronger effect = lower value 0.985 | S. cerevisiae deletion strains, locus YNR030W, strain Alg12, stronger effect = lower value 0.996 | S. cerevisiae deletion strains, locus YPL055C, strain LGE1, stronger effect = lower value 0.96 | S. cerevisiae deletion strains, locus YPL241C, strain CIN2, stronger effect = lower value 0.985 | S. cerevisiae deletion strains, locus YPR135W, strain CTF4, stronger effect = lower value 1.11 | S. cerevisiae strains, strain wild type, stronger effect = lower value 1
